Values joined by “and” are separate entries in the source; they are usually repeats but may differ in a detail not shown here. Equal values may be shown once. The panel holds about 83,000 compounds, 20% with a hit somewhere; the sample as a whole holds those more often.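 Percent growth is the endpoint: 0 to 100 indicates growth inhibition (40 means 60% inhibition), 0 means no net growth, and negative values indicate cell death.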 A number with no mark means an inactive call. Active and inactive are the calls of the source. Rule for the calls: active = growth percent below 10; inactive = the rest.
The compounds below were run on MDA-MB-468 breast (assay: NCI-60 one-dose screen, 48 h (100 = growth as untreated, 0 = no growth, -100 = all killed)). Conditions: 10 µM unless noted.

| SMILES | growth |
| --- | --- |
| C=C1C(=O)O[C@H]2[C@H]1CC/C(COC(=O)C(=O)c1cn(C)c3ccc(Cl)cc13)=C\CC[C@@]1(C)O[C@@H]21 | -88.2% (active) |
| NS(=O)(=O)c1ccc(-n2nc(-c3ccc(Br)cc3)ccc2=O)cc1 | 66% [100 µM] |
| O=[N+]([O-])c1cccc(-c2nc3cc4nc5ccccc5[nH]c4cc3n2)c1 | 95.5% |
| O=C(CI)Nc1ccc(O)c2ccccc12 | -71.7% (active) |
| N#Cc1c2c(nc3n[nH]c(N)c13)CCCC2 | 93.6% |
| CN(CCC#N)c1ccc(/C=C(\C#N)c2cccc(C(F)(F)F)c2)cc1 | 23.4% |
| O=[N+]([O-])c1cc2ncccc2c2ncccc12 | 89% |
| COc1ccc(COc2ccc(/C=C3/C(=O)Nc4cc(Cl)ccc43)cc2)cc1 | 93.4% |
| COc1cc(C(=O)c2cc(C(C)=O)c3c4ccccc4ccn23)cc(OC)c1OC | 42.1% |
| C#C[C@]1(O)CC[C@H]2[C@@H]3CC=C4c5sc(N=C(N)N)nc5CC[C@]4(C)[C@H]3CC[C@@]21C | -31.7% (active) |
| Nc1ccc(C(=O)CSc2nc3ccccc3[nH]2)cc1 | 93.2% |
| C=C1C(=O)O[C@H]2[C@H]1CC/C(CNC(=O)CCc1ccc(OC)cc1)=C\CC[C@@]1(C)O[C@@H]21 | 32.1% |
| O=C1CSC(c2ccccc2Cl)N1c1nnc(Cn2nnc3ccccc32)o1 (stereo not given) | 82.7% |
| c1csc(-c2cc(-c3cc(-c4cccs4)[nH]n3)n[nH]2)c1 | 77.3% |
| C#C[C@@]1(O)[C@@H](CO)O[C@@H](n2cc(C(F)(F)F)c3c(N)ncnc32)[C@@H]1O | -56.3% (active) |
| CC1=NN(C(=O)c2nn(-c3ccc(Cl)cc3)cc2O)C(=O)C1 | 54.6% |
| O=C(/C=C/c1ccc(Cl)cc1)c1ccc(Br)cc1 | 107% |
| Nc1c(C(=O)Nc2c(Cl)cccc2Cl)sc2nc3c(cc12)C(=O)CCC3 | -3.83% (active) |
| COc1ccc(C(O)c2cc3c(N)c(C(=O)Nc4cccc5ccccc45)sc3nc2C)cc1 (stereo not given) | 23.7% |
| CCO/C=C1\SC(=S)N(c2cccc(C)c2)C1=O | 102% |

| SMILES | growth |
| --- | --- |
| CC1(C)N=C(N)N=C(N)N1c1ccc(S(=O)(=O)Nc2nccs2)cc1 | 103% |
| COC1=CC(c2ccc[nH]2)=N/C1=C\c1[nH]c(C)c(CC(=O)NCc2ccccc2)c1C | 27.3% |
| COc1cc(NCCCCC(C)N)c2nccc(C)c2c1 (stereo not given) | 10.6% |
| O=C(NCCc1ccccc1)/C(=C\c1ccc(Cl)cc1Cl)NC(=O)c1ccccc1 | 95.1% |
| NC(CSC(c1ccccc1)(c1ccccc1)c1ccc2c(c1)OCO2)C(=O)O (stereo not given) | -56.6% (active) |
| CC(C)/C(=N/O)c1ccccc1 | 105% |
| COc1ccccc1/C=C/C(=O)CCC(=O)O | 124% |
| NNC(=S)N1N=C(c2cc3ccccc3o2)CC1c1c[nH]c2ccccc12 (stereo not given) | 15.3% |
| COc1ccc([N+](=O)[O-])cc1OC | 108% and 101% |
| COc1ccc(N2CCN(C(=O)c3sc4nc(C)c(Br)c(C)c4c3N)CC2)cc1 | 109% |
| CNC(=S)NC(C)(C)C | 111% |
| N#Cc1c2c([nH]c(=O)c1C(N)=O)CCCCC2 | 109% |
| CC(C)N1CCN(Cc2ccc3c(NNC(=O)c4ccccc4)nc4cc(F)ccc4n23)CC1 | -14.3% (active) |
| Brc1ccc2c(c1)-c1ccccc1C1=NCCN12 | -45% (active) |
| O=[N+]([O-])c1ccccc1S(=O)c1ccccc1[N+](=O)[O-] | 40.1% |
| Cc1ccc2c(-c3cc(-c4ccccc4)nc(N)c3C#N)cc(=O)oc2c1 | 103% |
| COc1cc(/C=N/Nc2ccnc3cc(Cl)ccc23)cc(OC)c1O | -72.1% (active) |
| C=CN(C(=O)N1CCN(c2cc3c(cc2F)c(=O)c(C(=O)O)cn3C2CC2)CC1)c1nc(-c2ccc(OC)cc2)cs1 | 13.4% |
| O=C(NCCNc1cc(-c2cn(-c3ccccc3)nc2-c2cccc(O)c2)ccn1)Nc1cc(C(F)(F)F)cc(C(F)(F)F)c1 | 93.6% |
| NS(=O)(=O)c1ccc(C(=O)N=Nc2c(O)[nH]c3ccc(Cl)cc23)cc1 | 110% |

From PubChem BioAssay (NCI)
